Assay outcomes as filed in PubChem BioAssay.
A selection: hits, their analogues and other compounds. The true share with any hit is near 4%.
Peg3 prom inh = Peg3 promoter-driven luciferase inhibitors, primary screen, cell-based, HeLa, luciferase luminescence. HeLa PEG-Prom luciferase reporter, overnight. inhibition, % at 20 µM. hit rate 1.7% among 360,000;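 active = inhibition of at least 50% at 20 µM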
HIF-2a block = HIF-2a reporter inhibitors, primary screen, luminescence, 786-0 RCC cells | 786-0 RCC cells HIF-2a reporter, luciferase luminescence, overnight | inhibition, % at 18.8 µM | hit rate 0.72% among 360,000;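 active = inhibition of the luminescence signal of 40% or more relative to plate controls, in a single-dose primary screen at 18.75 µM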
TWEAK Fn14 block = inhibitors of TWEAK-Fn14 signaling, primary screen, luciferase reporter cells, uHTS | TWEAK-stimulated Fn14 reporter cells, luciferase luminescence, 8 h | inhibition, % at 10 µM | hit rate 2% among 360,000; in the data active = inhibition above about 50%
CF NFkB inh = inhibitors of PAF-induced NF-kB signaling, primary screen, cell-based, GFP fluorescence, uHTS. AID 588850, 2011. inhibition, % at 5 µM. hit rate 0.86% among 360,000. KKLEB NF-kB-GFP reporter, GFP fluorescence overnight;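 active = at least 50% inhibition at 5 µM, scaled per plate between neutral and stimulator controls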;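 note: PAF is a Pseudomonas aeruginosa culture filtrate used as stimulus; plate controls were PAF-stimulated DMSO wells for no effect and unstimulated DMSO wells for full effect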
KKLEB cytotox = cytotoxicity in KKLEB CF airway cells, primary screen, cytotoxicity control for CF NF-kB inhibitor project, cell-based, uHTS, fluorescence assay plates; AID 602141, 2011; activity change (cytotoxicity), % at 5 µM; hit rate 0.36% among 360,000; KKLEB CF airway cells viability, ATPlite luminescence, overnight; hits give low values; cells stimulated with P. aeruginosa culture filtrate;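 active = corrected activity change at or below -50% at 5 µM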
TROY signal inh = inhibitors of TROY-driven NF-kB signaling, primary screen, Q293 LMP1-TROYcd cells, NF-kB luciferase, uHTS | AID 1347056, 2019 | hit rate 0.98% among 360,000 | inhibition, % at 10 µM | Q293 LMP1-TROYcd NF-kB luciferase reporter, 4 h;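 active = compounds whose plate-normalised and pattern-corrected inhibition of the luciferase reporter signal at the single screening dose is 50% or more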
Mdm2-MdmX confirm = retested Mdm2-MdmX interaction blockers, confirmation, cell-based, luminescence, single concentration, set 2; inhibition, % at 8 µM; hit rate 99% among 740; SaOS-2 split-luciferase Mdm2/MdmX complementation; AID 504601, 2011; shares compounds with HIF-2a block;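 active = mean inhibition of the luminescence signal across two replicates at or above 26 percent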
Target sequence (O15151 whole entry, looked up): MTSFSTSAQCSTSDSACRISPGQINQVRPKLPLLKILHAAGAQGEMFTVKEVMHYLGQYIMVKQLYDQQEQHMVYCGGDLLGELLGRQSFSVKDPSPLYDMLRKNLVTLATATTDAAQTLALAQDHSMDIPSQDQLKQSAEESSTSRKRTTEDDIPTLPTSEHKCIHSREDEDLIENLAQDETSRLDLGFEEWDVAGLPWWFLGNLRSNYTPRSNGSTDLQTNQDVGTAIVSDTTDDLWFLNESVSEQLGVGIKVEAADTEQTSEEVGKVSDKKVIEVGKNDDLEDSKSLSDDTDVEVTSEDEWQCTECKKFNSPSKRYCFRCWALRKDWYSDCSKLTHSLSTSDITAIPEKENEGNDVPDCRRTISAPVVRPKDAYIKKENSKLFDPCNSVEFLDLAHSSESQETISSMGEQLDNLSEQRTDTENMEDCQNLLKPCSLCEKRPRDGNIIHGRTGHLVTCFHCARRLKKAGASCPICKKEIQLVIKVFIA
Target sequence (Q00987 whole entry, looked up): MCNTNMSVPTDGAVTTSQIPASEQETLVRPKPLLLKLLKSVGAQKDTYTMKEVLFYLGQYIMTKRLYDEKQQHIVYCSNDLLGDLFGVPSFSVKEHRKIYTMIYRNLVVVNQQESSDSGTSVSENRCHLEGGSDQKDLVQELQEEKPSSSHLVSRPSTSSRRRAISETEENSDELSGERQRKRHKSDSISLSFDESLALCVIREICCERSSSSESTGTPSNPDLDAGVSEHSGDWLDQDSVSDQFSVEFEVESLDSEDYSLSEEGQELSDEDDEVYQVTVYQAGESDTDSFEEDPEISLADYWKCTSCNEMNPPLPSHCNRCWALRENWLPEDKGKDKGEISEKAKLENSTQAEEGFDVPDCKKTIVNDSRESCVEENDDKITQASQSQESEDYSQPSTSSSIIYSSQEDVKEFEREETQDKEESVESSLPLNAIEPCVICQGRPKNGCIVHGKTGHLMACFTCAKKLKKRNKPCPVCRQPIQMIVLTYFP
HIF-2a inh conf = HIF-2a reporter inhibitor retest, confirmation, luminescence, 786-0 RCC cells; inhibition, % at 18.8 µM; AID 651580, 2012; HIF-2a luciferase reporter luminescence, overnight; shares compounds with HIF-2a block; hit rate 56% among 1,800;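 active = mean inhibition across four replicates of at least 40 percent at the single tested concentration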
HIF-1a counter = HIF-1a luciferase reporter signal reduction – MiaPaCa-2 cells, single concentration, counter-screen for HIF-2a inhibitor project, confirmation; shares compounds with HIF-2a block; MiaPaCa-2 HIF-1a luciferase reporter, desferoxamine, overnight; inhibition, % at 18.8 µM; hit rate 72% among 1,800; AID 651589, 2012;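 active = mean inhibition of the reporter signal across four replicates at the single tested dose of 50% or more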
Numbers without * were called inactive; nt = not tested or not shown.

SMILES	Peg3 prom inh	HIF-2a block	TWEAK Fn14 block	CF NFkB inh	KKLEB cytotox	TROY signal inh	HIF-2a inh conf	HIF-1a counter	others
CC(=O)/C=C1/C(=O)Nc2ccccc21	22.4	40.5*	8.8	-1.7	-1.9	-13.3	48.9*	5.2
O=C(NC(=C(Cl)Cl)S(=O)(=O)c1ccc(Cl)cc1)c1ccccc1	60.8*	62.4*	96.1*	24.6	-5.3	12.6	4.1	103.3*
O=C(O)c1cccc(CSc2nnc(-c3ccc(Cl)cc3)o2)c1	-40.0	70.4*	36.8	-8.9	4.8	10.7	80.3*	26.5
O=C(NCc1cccnc1)/C(=C/c1ccc(-c2ccc(Cl)cc2)o1)S(=O)(=O)c1ccccc1	100.8*	90.4*	100.3*	72.6*	-54.4*	75.8*	98.7*	103.7*	Mdm2-MdmX confirm=102.2*
CC1CCC(C(C)C)C(OC(=O)Cn2c(-c3ccc(F)cc3)[n+](C)c3ccccc32)C1 (stereo not given)	62.1*	-5.8	44.6	49.5	-53.9*	31.1	nt	nt	Mdm2-MdmX confirm=99.5*
Cc1ccc(C)c(NC(=S)N2CCC(NC(=O)c3ccccc3)CC2)c1	16.7	-2.9	2.8	-4.8	4.7	-6.5	nt	nt
N=c1nc(SCCC(=O)O)ss1	5.7	68.6*	15.6	-7.9	0.8	10.9	72.8*	45.9
COc1cc(/C=C2/SC(=O)NC2=O)ccc1OCc1ccccc1	-64.3	-110.9	-20.6	-11.5	4.8	-66.8	nt	nt
O=c1c(-c2ccc(Cl)cc2)coc2c(CN3CCCCC3)c(O)ccc12	4.6	0.7	4.0	10.5	1.5	-24.9	nt	nt
O=S(=O)(c1ccccc1F)N1CCN(CCc2ccccc2)CC1	11.4	1.8	8.8	-24.8	10.4	3.2	nt	nt
NC(=O)CC(NC(=O)c1ccccc1)c1ccc(NCCc2ccc(Cl)cc2)c([N+](=O)[O-])c1 (stereo not given)	16.4	50.3*	-1.0	1.6	-14.4	19.9	-2.7	33.4
NC(COCc1ccccc1)c1csc(Nc2ccc(C(=O)NCCO)cc2)n1 (stereo not given)	13.2	8.7	-53.4	-35.0	5.2	6.9	nt	nt
Cc1cccc([C@@H]2[C@@H]3C(=O)N(Cc4ccccc4)C(=O)[C@@H]3[C@]3(Cc4ccc(Cl)cc4)C(=O)N(c4ccc(Br)cc4)C(=O)N23)c1	6.7	6.1	15.1	4.6	-12.2	-1.1	nt	nt	Mdm2-MdmX confirm=101.7*
CCCc1cc(=O)[nH]c(SCC(=O)N2N=C(c3ccc(Cl)cc3)CC2c2ccco2)n1 (stereo not given)	13.0	40.3*	69.0*	-1.9	1.0	28.7	-16.5	81.6*
O=C(COC(=O)CN1C(=O)C2CC=CCC2C1=O)Nc1cccc([N+](=O)[O-])c1 (stereo not given)	8.5	17.6	2.2	6.6	1.0	9.0	nt	nt
C=CCOC(=O)C1=C(C)NC(=O)NC1c1cc2c(cc1Br)OCO2 (stereo not given)	26.2	21.9	-6.1	-3.4	-0.4	14.3	nt	nt
CC(C)(C)c1ccc(-c2cc(N)n[nH]2)cc1	-75.7	87.1*	47.0	3.4	1.8	43.5	94.7*	74.2*
O=C(NCc1ccccc1)c1cc(C2COCCN2S(=O)(=O)c2ccccc2)on1 (stereo not given)	10.4	10.2	9.7	6.0	-2.4	-1.1	nt	nt
N#CC1=C(N)N2C(=C(C#N)C13CCN(Cc1ccccc1)CC3)Nc1ccccc12	0.3	-25.5	-19.4	16.5	-2.3	-35.7	nt	nt
C=CCN(Cc1cccc(OC)c1OC)C(=O)Oc1ccccc1	9.4	1.7	-6.3	18.4	2.4	7.2	nt	nt
CCc1ccc(-c2cn3nc(C)c(C)nc3n2)cc1	70.7*	66.2*	59.6*	-3.6	-9.2	15.8	90.6*	84.2*
CCN(CC)CCNc1oc(-c2ccccc2)nc1S(=O)(=O)c1ccccc1	27.2	1.2	1.2	17.0	-1.8	20.9	nt	nt
O=C(COC(=O)c1ccccc1)NC1CCCC1	-84.6	-9.3	12.4	-3.9	11.5	-13.3	nt	nt
O=C(N/N=C/c1ccccc1)C(=O)N/N=C/c1ccccc1	3.8	1.6	1.2	5.3	3.3	10.2	nt	nt
Cn1c(=S)n(C)c2ccccc21	0.3	55.3*	2.4	6.2	-8.5	-2.7	-13.4	-11.9
SMILES	Peg3 prom inh	HIF-2a block	TWEAK Fn14 block	CF NFkB inh	KKLEB cytotox	TROY signal inh	HIF-2a inh conf	HIF-1a counter	others
COc1ccc(C(=O)c2c(C(F)(F)F)oc3c2C(=O)c2ccccc2C3=O)cc1	99.4*	27.1	71.1*	88.4*	-82.6*	34.9	nt	nt	Mdm2-MdmX confirm=97.2*
COc1ccc(C(C(=O)NC2CCCCC2)N(C(=O)CCl)c2ccc(C)cc2)cc1 (stereo not given)	69.0*	28.8	57.0*	90.9*	-93.1*	-1.6	nt	nt	Mdm2-MdmX confirm=102.2*
COc1ccc2c(c1)c1ccc3c(c1n2C)C(=O)C=CC3=O	104.4*	78.3*	3.2	-1.0	-4.1	30.4	nt	nt	Mdm2-MdmX confirm=102.2*
CCN(CC)C(=O)[C@H]1CC(CC(=O)NCc2cccc(C(F)(F)F)c2)C(=O)N2CCc3c([nH]c4ccc(OC)cc34)[C@]12C (stereo not given in full)	6.5	3.6	18.6	-1.4	0.5	9.0	nt	nt
O=C(CCn1c(=O)[nH]c2ccccc2c1=O)NCCSCc1ccccc1	13.8	16.5	3.9	7.2	8.4	3.5	nt	nt
COc1ccc(CC(N)c2csc(Nc3nc(C)cnc3C)n2)cc1 (stereo not given)	-3.7	12.2	-6.3	-1.3	-6.9	-2.3	nt	nt
CC(C(=O)N1CCc2ccccc21)N(C)CC(=O)Nc1cccc(F)c1 (stereo not given)	6.4	9.3	-9.0	9.9	-2.1	1.7	nt	nt
CC(=O)Nc1ccc(Nc2cc(C)nc3c(-c4ccccc4)cnn23)cc1	38.6	52.8*	67.8*	18.8	-10.1	15.4	77.7*	92.5*
N#CCc1ccc(NC(=O)/C=C/c2ccc([N+](=O)[O-])o2)cc1	106.1*	64.9*	61.1*	-28.2	-13.0	-18.2	48.2*	105.0*
CC1(c2ccccc2)CCC(=O)NC1 (stereo not given)	11.3	8.1	5.7	-22.6	10.5	6.1	nt	nt
